Experimental data taken from PubChem BioAssay (NCI).
The panel holds about 83,000 compounds, 20% with a hit somewhere; the sample as a whole holds those more often.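 Note: values are percent growth. 100 is the growth of untreated cells, values between 100 and 0 indicate rising inhibition; between -100 and 0 indicates cell death.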 The source made the active and inactive calls. How the source made its calls: active means growth percent below 10; inactive means the rest.

Experiments:
Assay in all cases: NCI-60 one-dose screen, 48 h (100 = growth as untreated, 0 = no growth, -100 = all killed)
Details in all cases: 10 µM unless noted
[1] = system: NCI-H23 lung
[2] = system: NCI-H226 lung
[3] = system: NCI-H322M lung
[4] = system: HOP-62 NSCLC
[5] = system: NCI-H460 lung
[6] = system: HOP-92 NSCLC
[7] = system: NCI-H522 lung
[8] = system: A549/ATCC NSCLC
[9] = system: 786-0 renal
[10] = system: COLO 205 colon
[11] = system: DU-145 prostate
[12] = system: K-562 leukemia
[13] = system: MALME-3M melanoma
[14] = system: MDA-MB-231 breast
[15] = system: RXF 393 renal
[16] = system: SF-268 CNS
[17] = system: SF-295 CNS
[18] = system: UACC-257 melanoma
[19] = system: M14 melanoma

Measured: growth

Cc1[nH]n(-c2ccccc2)c2nc3nncc3c(-c3ccc(Cl)cc3)c12
inactive: [1] 103% | [2] 104% | [3] 114% | [4] 110% | [5] 102% | [6] 76.2% | [7] 105% | [8] 84.9% | [9] 100% | [10] 111% | [11] 103% | [12] 95.8% | [13] 132% | [14] 106% | [15] 107% | [16] 98.9% | [17] 105% | [18] 101% | [19] 114%

O=C(/C=C/c1ccc(Cl)cc1)/C=C/c1cc2ccccc2[nH]c1=O
inactive: [1] 68% | [2] 93.5% | [3] 105% | [4] 39.4% | [5] 94.4% | [6] 92.5% | [7] 46.4% | [8] 46.5% | [9] 88.5% | [10] 40.8% | [11] 79.3% | [12] 10.1% | [13] 14.3% | [14] 63.8% | [15] 38.3% | [16] 45.2% | [17] 102% | [18] 88.9% | [19] 60.3%

CCOC(=O)c1c2c(n3ccc(NC(=O)CCN4CCCCC4)cc13)C(=O)c1ncccc1C2=O
active: [1] -55.2% | [3] -77.4% | [4] -74.5% | [5] -35.9% | [7] 5.07% | [8] -70.1% | [10] -71.8% | [11] -93.9% | [12] -48.2% | [13] -71.7% | [14] -72.9% | [19] -77.9%
inactive: [2] 73.8% | [6] 78.5% | [9] 19.4% | [15] 41.4% | [16] 36.6% | [17] 35.3% | [18] 21.2%

O=C1c2cccnc2C(=O)c2c1c(C(=O)OCCN1CCOCC1)c1ccccn21
active: [1] -38.4% | [2] -28.4% | [3] -55.4% | [4] -34% | [5] -31.2% | [6] 8.96% | [7] -30.2% | [8] -48.7% | [9] 2.64% | [10] -53.5% | [11] -20.3% | [12] -16% | [13] -64.8% | [14] 9.01% | [17] -47% | [18] -47% | [19] -58.7%
inactive: [15] 10.7% | [16] 13%

COc1ccc(C2CC(=O)Nc3c2c(C)nn3-c2nc3ccccc3[nH]2)cc1 (stereo not drawn)
active: [12] -33.9%
inactive: [1] 99.1% | [2] 101% | [3] 53.9% | [4] 116% | [5] 20.8% | [6] 89.1% | [7] 98.2% | [8] 97.4% | [9] 106% | [10] 129% | [11] 89.1% | [13] 28.8% | [14] 109% | [15] 101% | [16] 47.9% | [17] 85.9% | [18] 111% | [19] 84.5%

CN(C)CCCC(=O)Nc1ccc(Cn2nnc3c2C(=O)c2nnn(Cc4ccc(NC(=O)CCCN(C)C)cc4)c2C3=O)cc1
inactive: [2] 102% | [3] 38.5% | [4] 83.2% | [5] 31% | [6] 116% | [7] 71.8% | [8] 91.9% | [9] 96.9% | [11] 86% | [12] 70.1% | [15] 90.8% | [16] 80.6% | [17] 77.8% | [18] 47.9% | [19] 85.8%
active: [1] 2.08% | [10] -9.75% | [13] -33.4% | [14] 3.74%

O=C1c2cc3c(cc2-c2c1c1cc(F)c(F)cc1c(=O)n2C[C@H](O)CO)OCO3
active: [1] -30.4% | [2] -74.1% | [3] -3.54% | [4] -35.2% | [5] 1.39% | [6] 9.43% | [7] -3.34% | [8] -57.8% | [9] -20.8% | [10] -17.9% | [11] 1.97% | [12] 6.33% | [13] -21.3% | [14] 5.4% | [15] -51.5% | [16] 6.49% | [17] -7.95% | [18] -37.2% | [19] 1.79%

O=C1c2cc3c(cc2-c2c1c1cc(Cl)c(Cl)cc1c(=O)n2C[C@H](O)CO)OCO3
active: [1] -55.7% | [2] -62% | [3] -16% | [4] -54.3% | [5] -0.391% | [6] -31.9% | [7] -29% | [8] -47.3% | [9] -44.3% | [10] -39.4% | [11] -14.6% | [12] 7.53% | [13] -37.4% | [14] 0.134% | [15] -69% | [16] -2.79% | [17] -47% | [18] -52.9% | [19] -16.3%

CCCCCCCCCCCCCC(=O)C(C)N (stereo not drawn)
inactive: [1] 51.6% | [2] 87.9% | [3] 53.5% | [4] 22.3% | [8] 51.6% | [9] 71.3% | [10] 15.9% | [13] 77.8% | [15] 28% | [16] 37.7% | [17] 56.3% | [18] 91.6% | [19] 63.7%
active: [5] 4.75% | [6] 8.22% | [7] 0.193% | [11] 7.93% | [12] -44.3% | [14] -54.1%

CC(=O)C1=C(O)C=C2Oc3c(C(=O)/C=C/c4cc(Cl)cc(Cl)c4)c(O)c(C)c(O)c3[C@]2(C)C1=O
active: [1] -42% | [2] -41.1% | [3] -28.9% | [4] -42.5% | [5] -5.02% | [6] -22% | [7] -52.2% | [8] -27.1% | [9] -34.9% | [10] -70.3% | [11] -3.76% | [12] -16.2% | [13] -62.4% | [14] -30.9% | [15] -40.4% | [16] -21.4% | [17] -18.7% | [18] -19.6% | [19] -32.8%

COc1ccc(C2Nc3ccccc3-n3cccc32)cc1 (stereo not drawn)
inactive: [1] 80.4% | [2] 96.7% | [3] 97% | [4] 104% | [5] 102% | [6] 74.2% | [7] 95.7% | [8] 104% | [9] 111% | [10] 126% | [11] 111% | [12] 105% | [13] 100% | [14] 78.7% | [15] 111% | [16] 98.7% | [17] 92.4% | [18] 98.9% | [19] 99.3%

NC(=S)N/N=C/c1cc(-c2cccc(N)c2)ccn1
inactive: [1] 23.1% | [2] 16.5% | [6] 39.7% | [8] 21.7% | [9] 31.4% | [10] 25.5% | [11] 28.1% | [12] 14.9% | [13] 15.6% | [14] 57.6% | [15] 34.5% | [16] 21.2% | [18] 29.3%
active: [3] 8.21% | [4] 5.98% | [5] 5.59% | [7] -17.3% | [17] 9.47% | [19] 1.75%

COc1ccc(-c2cnoc2-c2cc(OC)c3c(c2)OCCO3)cc1
inactive: [1] 16.7% | [2] 61.8% | [3] 45% | [6] 31% | [8] 18.6% | [13] 62.8% | [15] 32.3% | [16] 19.9% | [18] 69.7%
active: [4] -8.55% | [5] 3.25% | [7] -39.1% | [9] 8.21% | [10] -58.4% | [11] -9.77% | [12] 6.93% | [14] -23.8% | [17] 9.28% | [19] 7.58%

Cc1cc(OCc2ccc(C(F)(F)F)cc2)c2c(c1)C(=O)C=C(NCCN1CCCC1)C2=O
active: [10] -77.4% | [12] -8.28% | [13] -45.4% | [18] -92.4% | [19] -84.9%
inactive: [1] 84.5% | [2] 93% | [3] 80.9% | [4] 83.1% | [5] 43.9% | [6] 60.1% | [7] 87.6% | [8] 54.3% | [9] 58.5% | [11] 76.2% | [14] 74.7% | [15] 53.6% | [16] 69% | [17] 64.1%

COc1cc2nc3cc([N+](=O)[O-])ccc3c(NCCCNCC(C)(C)O)c2cc1OC
active: [1] -47.4% | [2] -37.6% | [3] -24.8% | [4] -53.3% | [5] -48.5% | [6] -53.9% | [7] -56.7% | [8] -30.9% | [9] -61.6% | [10] -81.2% | [11] -34.3% | [12] 0.851% | [13] -81.8% | [14] -62.5% | [15] -81.9% | [16] -57.4% | [17] -41.2% | [18] -64.2% | [19] -77.3%

COc1ccc(C(=O)c2sc3nc(-c4ccccc4OC)ccc3c2N)cc1OC
inactive: [1] 63.2% | [2] 63% | [3] 87.2% | [4] 95.3% | [5] 51.7% | [6] 56.4% | [7] 50.3% | [8] 64.6% | [9] 64.1% | [10] 102% | [11] 70.1% | [12] 25.1% | [13] 90.6% | [14] 64% | [15] 55.8% | [16] 64.7% | [17] 47.9% | [18] 86.6% | [19] 50%

C[C@]12C[C@@H](c3ccoc3)OC(=O)[C@@H]1CC[C@]1(C)[C@@H]2CC[C@@H](O)[C@]1(C)O
inactive: [1] 76.1% | [2] 107% | [3] 99.2% | [4] 49.4% | [5] 50.1% | [6] 54.2% | [7] 55.5% | [8] 49.5% | [9] 84% | [10] 40.9% | [11] 73% | [12] 39.8% | [13] 81.6% | [14] 74.6% | [15] 102% | [16] 106% | [17] 51.7% | [18] 83% | [19] 82.4%
